Data as given in PubChem BioAssay (NCATS).
A number with no mark means an inactive call. Inconclusive results are not listed. Where a call stands in place of a potency, no number is given. The source made the active and inactive calls. Unless noted, the call rests on the fitted dose curve; in most records, active means well fitted curve in the direction sought with a large enough effect; inconclusive means small, poorly fitted or top-dose-only effect, or another doubt; inactive means no such curve, though single readings can be large; an effect the other way counts as inactive or inconclusive.

Assays:
[1] = target: Lysosomal acid glucosylceramidase (Homo sapiens) (UniProt P04062); assay: Glucocerebrosidase-p2 (AID 348; in the data active means potency below about 10 µM; further: potency means the concentration at half of the fitted maximal effect); conditions: purified GBA, blue fluorogenic substrate, 40 min
Chain of Lysosomal acid glucosylceramidase (Homo sapiens) (P04062 whole entry, looked up): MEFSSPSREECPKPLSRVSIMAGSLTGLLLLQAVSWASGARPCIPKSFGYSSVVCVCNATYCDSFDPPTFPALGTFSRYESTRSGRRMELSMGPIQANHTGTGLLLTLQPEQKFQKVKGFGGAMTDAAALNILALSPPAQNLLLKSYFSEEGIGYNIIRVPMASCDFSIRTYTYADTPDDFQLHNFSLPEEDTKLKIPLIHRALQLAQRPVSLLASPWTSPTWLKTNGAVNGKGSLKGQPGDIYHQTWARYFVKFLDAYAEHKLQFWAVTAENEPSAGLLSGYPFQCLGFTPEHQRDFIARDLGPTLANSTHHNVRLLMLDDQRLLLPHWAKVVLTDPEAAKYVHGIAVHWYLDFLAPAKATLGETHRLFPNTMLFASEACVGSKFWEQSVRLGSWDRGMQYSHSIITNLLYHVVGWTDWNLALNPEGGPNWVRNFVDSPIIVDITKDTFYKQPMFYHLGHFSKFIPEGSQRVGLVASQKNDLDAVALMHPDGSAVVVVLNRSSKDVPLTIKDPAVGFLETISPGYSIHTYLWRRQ
How it was run: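 Normal human glucocerebrosidase (0.2 nM) with blue fluorogenic substrate (80 uM final) in citrate/phosphate pH 5.9 with 10mM sodium taurocholate, 0.01% tween-20; 40 min RT, NaOH/glycine stop; fluorescence Ex 365/Em 440; AC50 from a titration from 0.6 nM upwards.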

[2] = AP1 Signaling Pathway (AID 357; active means well fitted curve in either direction with a large enough effect, not every such curve was filed as active;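 further: ME-180 reporter cells stimulated with EGF at its EC50 level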); conditions: ME-180 AP-1-bla reporter, EGF-induced, beta-lactamase ratio, 5 h; at 7.69 µM (top of the series) unless noted
How it was run: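 Beta-lactamase reporter under AP-1 response element, ME-180 background. Stimulus: EC50 EGF. Compound exposure 5 h, 37 °C. Detection: CCF4, 2.5 h RT, 460/530 nm. Values: AC50 from titration.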

[3] = Stat Signaling Pathway (AID 446; active means well fitted curve in either direction with a large enough effect, not every such curve was filed as active;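 further: ME-180 cervical cancer cells given 40 pM IL-6 alongside compound; SIE-controlled beta-lactamase reporter measured as 460/530 nm FRET emission ratio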); conditions: ME-180 (cervical carcinoma) SIE beta-lactamase reporter, IL-6 stimulated, 5 h; at 7.69 µM (top of the series) unless noted
How it was run: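 FRET read-out (405 nm excitation, 460/530 nm emission) of a beta-lactamase reporter under a STAT-inducible element in ME-180 cervical carcinoma cells. Cells with compound receive 40 pM IL-6 for 5 h. Values are normalised to AC90 stimulation and AC90 JAK-inhibitor controls.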

[4] = target: Glucocorticoid receptor (Homo sapiens) (UniProt P04150); assay: GR-EFC Redistribution (AID 451; calls by dose curve; further: potency means the concentration at half of the fitted maximal effect); conditions: CHO-K1 GR-EFC translocation, beta-gal luminescence, 2 h
Chain of Glucocorticoid receptor (Homo sapiens) (P04150 whole entry, looked up, the tested form may be a part): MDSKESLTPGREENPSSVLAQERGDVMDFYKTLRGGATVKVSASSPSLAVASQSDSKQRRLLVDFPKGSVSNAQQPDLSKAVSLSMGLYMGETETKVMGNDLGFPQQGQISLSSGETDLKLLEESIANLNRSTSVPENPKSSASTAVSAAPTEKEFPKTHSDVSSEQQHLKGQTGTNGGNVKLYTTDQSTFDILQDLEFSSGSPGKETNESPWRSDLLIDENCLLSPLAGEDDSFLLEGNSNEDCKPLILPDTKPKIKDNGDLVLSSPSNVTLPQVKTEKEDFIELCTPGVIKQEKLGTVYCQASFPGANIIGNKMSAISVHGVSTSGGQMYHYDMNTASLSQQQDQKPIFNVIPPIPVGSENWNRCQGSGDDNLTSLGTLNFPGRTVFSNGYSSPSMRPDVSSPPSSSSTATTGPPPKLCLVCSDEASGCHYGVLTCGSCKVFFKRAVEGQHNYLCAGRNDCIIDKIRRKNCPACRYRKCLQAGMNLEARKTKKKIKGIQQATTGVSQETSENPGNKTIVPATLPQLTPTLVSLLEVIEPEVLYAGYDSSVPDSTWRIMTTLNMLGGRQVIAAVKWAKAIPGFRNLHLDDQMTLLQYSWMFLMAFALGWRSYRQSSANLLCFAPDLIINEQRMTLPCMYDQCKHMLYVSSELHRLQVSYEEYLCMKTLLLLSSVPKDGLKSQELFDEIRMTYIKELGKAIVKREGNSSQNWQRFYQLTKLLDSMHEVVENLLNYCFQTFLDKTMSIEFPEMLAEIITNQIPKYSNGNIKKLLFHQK
How it was run: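 CHO-K1 cells stably expressing nuclear-localized β-gal enzyme acceptor and GR fused C-terminally to the enzyme donor fragment; ligand-driven nuclear translocation restores β-gal by complementation. Compounds titrated up to 46 uM final, 2 h at 37 °C; luminescence read.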

[5] = target: Mitogen-activated protein kinase 10 (Mus musculus) (UniProt Q61831); assay: JNK3 AlphaScreen Assay (AID 530; active means well fitted curve in either direction with a large enough effect, not every such curve was filed as active;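 further: kinase came from lysate of stimulated human HepG2 cells; signal reports phosphorylation of biotinylated GST-cJun 1-79 at Ser73 with 10 µM ATP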); conditions: JNK3 lysate, c-Jun phosphorylation; series mostly up to 57.1 µM
How it was run: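 Phosphorylation of biotinylated GST-cJun(1-79) at Ser73 is measured by AlphaScreen proximity luminescence. Enzyme is JNK3 in HepG2 lysates activated with interleukin-1beta and tumor necrosis factor alpha; ATP is 10 uM final.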

[6] = target: 3',5'-cyclic-AMP phosphodiesterase 4B (Homo sapiens) (UniProt Q07343); assay: qHTS Assay for Inhibitors of PDE-IV (AID 607; active means well fitted activation curve with a large enough effect in the main read-out, with a control signal flat, not every such curve was filed as active); conditions: HEK293 ACTOne CNG channel cells, membrane potential fluorescence; series mostly up to 22.9 µM
Chain of 3',5'-cyclic-AMP phosphodiesterase 4B (Homo sapiens) (Q07343 whole entry, looked up): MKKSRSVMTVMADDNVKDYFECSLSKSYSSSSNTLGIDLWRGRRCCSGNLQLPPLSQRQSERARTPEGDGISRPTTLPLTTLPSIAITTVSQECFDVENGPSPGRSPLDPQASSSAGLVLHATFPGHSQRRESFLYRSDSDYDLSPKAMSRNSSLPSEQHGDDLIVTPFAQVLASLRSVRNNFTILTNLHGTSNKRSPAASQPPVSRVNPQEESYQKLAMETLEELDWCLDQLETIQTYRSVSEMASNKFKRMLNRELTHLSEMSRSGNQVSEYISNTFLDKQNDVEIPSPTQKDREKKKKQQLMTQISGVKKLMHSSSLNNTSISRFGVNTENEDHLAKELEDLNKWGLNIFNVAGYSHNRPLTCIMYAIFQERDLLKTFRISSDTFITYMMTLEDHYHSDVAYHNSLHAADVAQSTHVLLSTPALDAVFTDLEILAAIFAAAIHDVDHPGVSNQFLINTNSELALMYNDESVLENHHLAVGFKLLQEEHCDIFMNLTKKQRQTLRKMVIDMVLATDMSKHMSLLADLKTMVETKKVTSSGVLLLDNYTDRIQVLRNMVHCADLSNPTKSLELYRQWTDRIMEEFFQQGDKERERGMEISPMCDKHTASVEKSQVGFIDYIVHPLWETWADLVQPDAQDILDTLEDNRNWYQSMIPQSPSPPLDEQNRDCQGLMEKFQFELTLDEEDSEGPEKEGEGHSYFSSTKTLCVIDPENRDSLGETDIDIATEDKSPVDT
How it was run: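 Cell-based read-out of cAMP via a modified cyclic nucleotide-gated channel and membrane potential dye (535/590 nm) in HEK293 cells expressing PDE4 endogenously. Compounds tested up to 22.9 uM final; 100 uM RO 20-1724 reference.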

[7] = Primary qHTS for small molecule stabilizers of the endoplasmic reticulum resident proteome: Secreted ER Calcium Modulated Protein (SERCaMP) assay (AID 1508630); conditions: SH-SY5Y GLuc-SERCaMP (Gaussia luciferase released on ER calcium loss) secretion, thapsigargin, luminescence; series mostly up to 38.4 µM
How it was run: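 The SH-SY5Y reporter protocol was run at 3 concentrations up to 38.3 uM (primary) or 11 concentrations (follow-up): 16 h compound, 100 nM thapsigargin for 4 h, then extracellular luciferase luminescence.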

[8] = target: Rap guanine nucleotide exchange factor 3 (Homo sapiens) (UniProt O95398); assay: Confirmatory qHTS for antagonist of cAMP-regulated guanine nucleotide exchange factor 3 (EPAC1) (AID 1645880); conditions: EPAC1 Rap1B-BODIPY-GDP exchange, fluorescence; series mostly up to 115 µM; further: nearly all actives have a fitted effect of over 55% in size; further: potency means the concentration at half of the fitted maximal effect
How it was run: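 Released BODIPY-GDP fluoresces less than Rap1-bound BODIPY-GDP; the signal is followed at 480/540 nm at 5-min intervals over 30 min, after 5 min at room temperature. Reactions contain 100 nM EPAC1, 250 nM RAP1B-BODIPY-GDP and 50 uM GDP; results are normalized to ATA and DMSO.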

[9] = target: Rap guanine nucleotide exchange factor 3 (Homo sapiens) (UniProt O95398); assay: Confirmatory qHTS for agonist of cAMP-regulated guanine nucleotide exchange factor 3 (EPAC1) (AID 1645881); conditions: EPAC1 Rap1B BODIPY-GDP exchange fluorescence; series mostly up to 154 µM; further: nearly all actives have a fitted effect of over 75% in size; further: potency means the concentration at half of the fitted maximal effect;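 on activation: EPAC1 catalysed release of BODIPY-GDP from Rap1B seen as fluorescence loss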
[10] = target: Rap guanine nucleotide exchange factor 4 (Homo sapiens) (UniProt Q8WZA2); assay: Confirmatory qHTS for agonist of cAMP-regulated guanine nucleotide exchange factor 4 (EPAC2) (AID 1645884); conditions: EPAC2 GEF activity, Rap1B-BODIPY-GDP fluorescence; series mostly up to 154 µM;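 further: nucleotide exchange releases bodipy-GDP from Rap1 and this lowers its fluorescence; nearly all actives have a fitted effect of over 65% in size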; further: potency means the concentration at half of the fitted maximal effect
Chain of Rap guanine nucleotide exchange factor 4 (Homo sapiens) (Q8WZA2 whole entry, looked up): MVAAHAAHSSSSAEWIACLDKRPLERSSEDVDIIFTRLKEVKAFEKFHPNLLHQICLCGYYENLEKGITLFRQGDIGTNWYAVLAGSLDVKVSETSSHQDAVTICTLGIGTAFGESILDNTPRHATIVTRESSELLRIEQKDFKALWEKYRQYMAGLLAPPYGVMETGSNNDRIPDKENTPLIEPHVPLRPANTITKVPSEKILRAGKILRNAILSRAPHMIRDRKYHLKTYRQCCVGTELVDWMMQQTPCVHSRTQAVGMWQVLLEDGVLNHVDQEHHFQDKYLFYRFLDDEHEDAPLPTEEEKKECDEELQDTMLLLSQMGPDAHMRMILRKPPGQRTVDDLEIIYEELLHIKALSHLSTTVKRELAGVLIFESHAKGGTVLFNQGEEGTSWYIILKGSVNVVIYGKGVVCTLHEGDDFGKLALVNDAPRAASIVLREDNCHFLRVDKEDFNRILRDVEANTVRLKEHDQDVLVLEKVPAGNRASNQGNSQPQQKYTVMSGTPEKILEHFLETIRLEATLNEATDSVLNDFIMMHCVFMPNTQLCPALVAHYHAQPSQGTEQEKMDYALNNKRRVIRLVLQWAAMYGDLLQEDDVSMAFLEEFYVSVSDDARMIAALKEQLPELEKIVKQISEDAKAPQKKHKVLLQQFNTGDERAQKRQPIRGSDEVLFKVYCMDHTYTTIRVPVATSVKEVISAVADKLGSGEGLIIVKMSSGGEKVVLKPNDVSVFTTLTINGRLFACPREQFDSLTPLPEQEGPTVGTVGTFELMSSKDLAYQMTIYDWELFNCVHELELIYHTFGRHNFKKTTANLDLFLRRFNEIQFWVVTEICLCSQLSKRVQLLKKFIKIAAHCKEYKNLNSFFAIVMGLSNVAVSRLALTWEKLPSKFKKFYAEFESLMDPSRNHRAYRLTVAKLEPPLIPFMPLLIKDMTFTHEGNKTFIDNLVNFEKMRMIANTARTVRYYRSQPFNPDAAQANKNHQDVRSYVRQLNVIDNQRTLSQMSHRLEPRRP

[11] = target: Rap guanine nucleotide exchange factor 4 (Homo sapiens) (UniProt Q8WZA2); assay: Confirmatory qHTS for antagonist of cAMP-regulated guanine nucleotide exchange factor 4 (EPAC2) (AID 1645885); conditions: EPAC2 Rap1B-BODIPY-GDP exchange fluorescence, biochemical; series mostly up to 114 µM; further: nearly all actives have a fitted effect of over 25% in size
[12] = NFAT Signaling Pathway (AID 444; active means well fitted curve in either direction with a large enough effect, not every such curve was filed as active;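 further: carbachol stimulus at about its EC50 of 1 µM final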); conditions: Jurkat NFAT-bla M1, carbachol, beta-lactamase ratio, 5 h; at 7.69 µM (top of the series) unless noted
How it was run: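 Jurkat cells carrying an NFAT-driven β-lactamase reporter and co-transfected muscarinic M1 receptor were treated with compound plus carbachol (1 uM final, an EC50 level) for 5 h at 37 °C. CCF4 loading followed for 1 h at RT; 460/530 nm ratio gave %activity.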

[13] = target: Glucocorticoid receptor (Homo sapiens) (UniProt P04150); assay: GR-GFP Redistribution (AID 450;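 active means compounds whose dose series gives a full or clear partial fitted curve of increased nuclear translocation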; further: potency means the concentration at half of the fitted maximal effect); conditions: U2OS GR-GFP nuclear translocation, laser cytometry, 2 h
[14] = target: Cytochrome P450 1A2 (Homo sapiens) (UniProt P05177); assay: p450-cyp1a2 (AID 410; calls by dose curve; further: potency means the concentration at half of the fitted maximal effect); conditions: recombinant CYP1A2, luciferin-ME demethylation, luminescence; series mostly up to 57 µM
How it was run: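 Luminescent demethylation readout: Luciferin-ME (100uM, equal to Km) turned over by 20nM CYP1A2 for 60 min at room temperature after NADPH regeneration addition, following 10 min compound preincubation. Normalization used 57 uM furafylline as full inhibition.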

[15] = target: Cytochrome P450 3A4 (Homo sapiens) (UniProt P08684); assay: qHTS Assay for Activators of Cytochrome P450 3A4 (AID 885); conditions: recombinant CYP3A4, Luciferin-PPXE luminescence, 60 min; series mostly up to 57.1 µM; further: nearly all actives have a fitted effect of over 65% in size
Chain of Cytochrome P450 3A4 (Homo sapiens) (P08684 whole entry, looked up): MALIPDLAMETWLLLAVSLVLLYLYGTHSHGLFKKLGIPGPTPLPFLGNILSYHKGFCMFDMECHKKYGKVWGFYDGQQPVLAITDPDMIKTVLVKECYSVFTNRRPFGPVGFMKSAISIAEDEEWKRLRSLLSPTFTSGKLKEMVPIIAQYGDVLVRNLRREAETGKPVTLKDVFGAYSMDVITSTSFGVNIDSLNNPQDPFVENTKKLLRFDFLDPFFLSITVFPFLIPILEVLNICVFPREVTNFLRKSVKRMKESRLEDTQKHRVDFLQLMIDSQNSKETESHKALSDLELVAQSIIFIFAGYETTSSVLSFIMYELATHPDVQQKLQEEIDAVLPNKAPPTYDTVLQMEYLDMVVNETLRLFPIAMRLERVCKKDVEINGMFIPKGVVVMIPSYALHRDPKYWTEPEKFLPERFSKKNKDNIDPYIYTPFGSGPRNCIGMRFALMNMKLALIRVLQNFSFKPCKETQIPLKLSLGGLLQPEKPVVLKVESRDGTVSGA
How it was run: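 Luminescent readout of luciferin formed from 25 uM Luciferin-PPXE (KM level) by 20 nM CYP3A4 in 200 mM KPO4, with 60 min NADPH-driven reaction at room temperature after 10 min compound exposure. Ketoconazole (57 uM) defined 100% inhibition.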

[16] = target: Dual specificity protein kinase CLK4 (Homo sapiens) (UniProt Q9HAZ1); assay: qHTS Assay for Inhibitors of CDC-like Kinase 4 (ADP-FP Assay) (AID 1795); conditions: Transcreener ADP fluorescence polarization; series mostly up to 50 µM; further: nearly all actives have a fitted effect of over 60% in size; further: potency means the concentration at half of the fitted maximal effect
Chain of Dual specificity protein kinase CLK4 (Homo sapiens) (Q9HAZ1 whole entry, looked up): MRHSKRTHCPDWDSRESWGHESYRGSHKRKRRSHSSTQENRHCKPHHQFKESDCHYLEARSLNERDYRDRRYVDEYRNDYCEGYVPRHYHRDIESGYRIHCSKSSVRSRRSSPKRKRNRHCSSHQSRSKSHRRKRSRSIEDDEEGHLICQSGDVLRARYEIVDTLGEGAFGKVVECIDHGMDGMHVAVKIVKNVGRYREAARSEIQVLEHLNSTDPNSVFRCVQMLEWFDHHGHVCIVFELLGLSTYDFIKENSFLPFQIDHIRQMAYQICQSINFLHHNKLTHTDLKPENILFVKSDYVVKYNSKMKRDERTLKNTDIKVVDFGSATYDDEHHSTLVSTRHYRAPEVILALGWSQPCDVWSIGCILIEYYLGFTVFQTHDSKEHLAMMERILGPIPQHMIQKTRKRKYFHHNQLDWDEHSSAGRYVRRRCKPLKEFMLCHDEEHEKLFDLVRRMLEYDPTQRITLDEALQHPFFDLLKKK
How it was run: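 Recombinant human Clk4 (6.25 nM) phosphorylated RS repeat peptide (100 uM) with 1 uM ATP in Tris pH 7.5/MgCl2/EGTA/DTT/Triton buffer for one hour. ADP was quantified by Transcreener competitive fluorescence polarization against an ADP calibration curve.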

[17] = target: Ubiquitin carboxyl-terminal hydrolase 1 (Homo sapiens) (UniProt O94782); assay: Inhibitors of USP1/UAF1: Pilot qHTS (AID 504865); conditions: purified USP1/UAF1, Ub-rhodamine cleavage fluorescence; series mostly up to 54.9 µM; further: nearly all actives have a fitted effect of over 35% in size; further: potency means the concentration at half of the fitted maximal effect;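 on activity change, negative = inhibition: rhodamine fluorescence freed from ubiquitin-rhodamine substrate followed over time; top concentration of the series differs between compounds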
Chain of Ubiquitin carboxyl-terminal hydrolase 1 (Homo sapiens) (O94782 whole entry, looked up): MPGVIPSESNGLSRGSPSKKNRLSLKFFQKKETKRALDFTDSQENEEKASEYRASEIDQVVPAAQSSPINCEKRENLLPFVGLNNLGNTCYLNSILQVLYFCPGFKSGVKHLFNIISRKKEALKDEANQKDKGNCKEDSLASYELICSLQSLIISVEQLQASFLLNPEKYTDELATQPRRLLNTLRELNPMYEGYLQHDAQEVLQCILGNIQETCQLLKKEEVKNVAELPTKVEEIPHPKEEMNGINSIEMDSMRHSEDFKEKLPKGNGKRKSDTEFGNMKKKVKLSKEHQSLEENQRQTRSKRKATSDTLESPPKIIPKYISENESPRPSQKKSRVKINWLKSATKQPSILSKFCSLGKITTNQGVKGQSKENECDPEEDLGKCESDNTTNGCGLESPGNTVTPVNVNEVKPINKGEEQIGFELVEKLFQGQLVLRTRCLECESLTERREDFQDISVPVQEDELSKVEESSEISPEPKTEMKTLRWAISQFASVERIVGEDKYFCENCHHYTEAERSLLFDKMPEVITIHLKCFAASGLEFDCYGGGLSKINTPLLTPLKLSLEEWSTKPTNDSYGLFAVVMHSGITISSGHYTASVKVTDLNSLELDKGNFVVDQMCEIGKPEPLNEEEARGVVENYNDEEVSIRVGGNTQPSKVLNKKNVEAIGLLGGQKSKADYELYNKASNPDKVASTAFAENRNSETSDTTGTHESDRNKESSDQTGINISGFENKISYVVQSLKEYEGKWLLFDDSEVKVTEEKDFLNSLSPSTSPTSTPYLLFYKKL
How it was run: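 USP1/UAF1 complex (1nM) preincubated with compound 15 min at room temperature, then Ub-Rho substrate (150nM final) added. Fluorescence read kinetically at 480/540 nm, 6 reads every 60 seconds. Buffer: 50mM HEPES pH 7.8, 0.5mM EDTA, 0.1 mg/ml BSA, 1mM TCEP, 0.01% Tween-20.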

Row | SMILES | Potency [1] | activity change, negative = inhibition [2] | activity, negative = inhibition [3] | Potency [4] | Potency [5] | Potency [6] | outcome [7] | Potency [8] | Potency [9] | Potency [10] | Potency [11] | activity change, negative = inhibition [12] | Potency [13] | Potency [14] | Potency [15] | Potency [16] | Potency [17]
1 | COC(=O)N1CCC2(CCCN(c3cccc(-c4ccccc4)c3)C2)CC1 | > 11.4 µM | 3.74% | -6.31% | > 46 µM | inactive | inactive | inactive | inactive | inactive | inactive | inactive |  |  |  |  |  | 
2 | CN(C)c1ncc2nc(-c3cccs3)c(=O)n(C3CC3)c2n1 | > 11.4 µM | 6.37% |  | > 46 µM |  |  | inactive | inactive |  | 19.9 µM (active) | inactive | 19.8% | > 9.22 µM |  |  |  | 
3 | O=C(c1cccc(F)c1)N1CCC2(CCCN(c3cccc(-c4ccccc4)c3)C2)CC1 | > 11.4 µM | 11.6% | 7.29% | > 46 µM | inactive | inactive | inactive | inactive | inactive | inactive | inactive | -6.68% |  | 15.8 µM (active) | inactive |  | 
4 | COc1cccc(Nc2ncc3nc(-c4cccs4)c(=O)n(-c4ccccc4)c3n2)c1 | > 11.4 µM | -24.2% | 3.1% | > 46 µM | inactive | inactive | inactive | inactive | 70.6 µM (active) |  | inactive | -15.6% |  | 3.16 µM (active) | inactive | inactive | 35.5 µM (active)
5 | COc1ccc2[nH]cc(CCNc3nc(-c4cccc(C#N)c4)nc4ccccc34)c2c1 |  |  |  | > 46 µM | inactive | inactive | inactive | inactive | inactive | inactive | inactive |  | > 46 µM |  |  | inactive | inactive
6 | COCCn1c(=O)c(-c2cccs2)nc2cnc(N3CCOCC3)nc21 | > 11.4 µM | -6.06% | -8.84% | > 46 µM | inactive | inactive | inactive | inactive |  |  | inactive | 2.93% | > 9.22 µM |  |  | inactive | inactive
7 | CN(C)c1ncc2nc(-c3cc(F)cc(F)c3)c(=O)n(Cc3cccs3)c2n1 | > 11.4 µM |  | 190% [activator] (active) | > 46 µM |  | inactive | inactive | inactive | inactive | inactive | inactive | 110% [activator] (active) | > 9.22 µM | 1.58 µM (active) | inactive |  | 
8 | COc1ccc(-c2nc3cnc(Nc4ccccc4)nc3n(CCC#N)c2=O)cc1 | > 11.4 µM | -3.18% | -4.64% | > 46 µM | inactive |  | inactive | inactive |  | 70.6 µM (active) | inactive |  |  | 0.501 µM (active) |  |  | 
9 | COc1ccc(C(=O)N2CCC3(CCCN(c4cccc(-c5ccccc5)c4)C3)CC2)cc1 | > 11.4 µM | 11.7% | 1.07% | > 46 µM | inactive | inactive | inactive | inactive |  |  | inactive |  |  |  |  |  | 
10 | COc1cccc(Nc2ncc3nc(-c4cc(F)cc(F)c4)c(=O)n(C4CC4)c3n2)c1 | > 11.4 µM | -13.3% | -7.32% | > 46 µM | inactive | inactive | inactive | inactive | inactive | inactive | inactive | -29.9% | > 9.22 µM | 6.31 µM (active) |  |  | 
11 | Cn1cccc1C(=O)N1CCC2(CC1)CN(c1cccc(-c3ccccc3)c1)C2 | > 11.4 µM | -14% | -13.7% | > 46 µM |  | inactive | inactive | inactive | inactive | inactive |  | -2.77% |  | 25.1 µM (active) |  |  | 
12 | COc1cccc(Nc2ncc3ncc(=O)n(Cc4cccs4)c3n2)c1 | > 11.4 µM |  |  | > 46 µM | inactive |  | inactive | inactive | inactive | inactive |  |  | > 9.22 µM | 1.58 µM (active) |  | 0.501 µM (active) | inactive
13 | O=c1c(-c2ccc(F)c(F)c2)nc2cncnc2n1Cc1ccccc1Cl | > 11.4 µM | 4.57% | 9.03% | > 46 µM | inactive |  | inactive | inactive | inactive | inactive |  | -7.38% | > 9.22 µM | 5.01 µM (active) | inactive |  | 
14 | COc1ccccc1CNc1nc(-c2cccc(C#N)c2)nc2ccccc12 | > 11.4 µM |  | -22% | > 46 µM | inactive |  | inactive | inactive | inactive |  | inactive |  | > 46 µM | 1.26 µM (active) | inactive | inactive | 
15 | CCCCCc1c2c(cc(O)c1C(=O)O)OC(=O)c1cc(C(=O)CCCC)c(OC)cc1O2 |  |  |  |  |  |  | inactive | 42.6 µM (active) | inactive | inactive |  |  |  |  |  |  | 
